Source: PubChem
GPT2 inh – inhibitors of human GPT2 alanine aminotransferase | Q8TD30 | Recombinant GPT2, coupled pyruvate oxidase/HRP Amplex Red fluorescence | Potency, µM (titrated, usually from 57.7 µM), usual class: inhibitors | 0.25% of 100,000 active; further: nearly all actives have a fitted effect of over 60% in size
Target sequence (Q8TD30 whole entry, looked up): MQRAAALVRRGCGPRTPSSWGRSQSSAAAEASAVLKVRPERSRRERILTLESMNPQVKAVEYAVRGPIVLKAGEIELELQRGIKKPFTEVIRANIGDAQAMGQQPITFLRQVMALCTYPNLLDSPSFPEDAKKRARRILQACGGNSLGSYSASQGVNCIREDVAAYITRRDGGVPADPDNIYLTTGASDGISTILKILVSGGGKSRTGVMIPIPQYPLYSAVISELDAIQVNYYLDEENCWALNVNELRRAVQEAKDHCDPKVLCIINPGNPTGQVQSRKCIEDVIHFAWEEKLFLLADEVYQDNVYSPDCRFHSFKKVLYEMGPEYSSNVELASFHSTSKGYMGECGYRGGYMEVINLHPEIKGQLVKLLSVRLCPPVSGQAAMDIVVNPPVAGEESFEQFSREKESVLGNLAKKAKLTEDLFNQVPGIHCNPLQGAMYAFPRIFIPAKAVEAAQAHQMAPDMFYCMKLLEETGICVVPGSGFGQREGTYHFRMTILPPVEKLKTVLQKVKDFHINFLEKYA
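Fluorescence of coupled pyruvate oxidase/HRP/Amplex Red system (50uM Amplex, 30 min, dark) reports pyruvate formed by GPT2. Enzyme reaction: 10ng/uL GPT2, 2mM L-alanine, 250uM a-KG, 30 min room temperature, pH 7.5; 50uM AOA control.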
NIH3T3 tox – cytotoxic compounds in NIH 3T3 cells; NIH 3T3 viability, CellTiter-Glo ATP luminescence, 48-72 h; AID 1345082; 4.3% of 94,000 active; Potency, µM (titrated, usually from 96.7 µM), hits mostly inhibitors; further: nearly all actives have a fitted effect of over 55% in size
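Mouse fibroblast NIH 3T3 cells, 400 per well, received compound via pintool and were incubated for 48 or 72 hr prior to CellTiter-Glo ATP luminescence measurement.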
Luciferase inh – inhibitors of firefly (Photinus pyralis) luciferase; Potency, µM (series often up to 115 µM), hits mostly inhibitors; AID 1347043; 2.5% of 76,000 active; purified P. pyralis luciferase, luminescence, biochemical; further: nearly all actives have a fitted effect of over 65% in size
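Luminescence read by CCD imager after adding enzyme (10nM final) to wells holding compound, titrated in qHTS. Substrates 10uM each D-luciferin and ATP; buffer 50mM Tris acetate pH 7.5, 10mM Mg acetate, Tween-20, BSA.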
HEK cytotox – cytotoxic compounds in HEK 293 cells; Potency, µM (highest dose often 115 µM), hits mostly inhibitors; HEK 293 viability, ATP luminescence (CellTiter-Glo), 48-72 h; 6.6% of 94,000 active; AID 1345083; further: nearly all actives have a fitted effect of over 60% in size
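ATP-coupled CellTiter-Glo luminescence served as viability read-out, recorded 10 min after reagent addition at room temperature. HEK 293 cells, 250 cells/well, had been incubated with pintool-transferred compound for 48 or 72 hr at 37 degree Celsius.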
hNpr1 antagonist – blocks ANP-stimulated signaling of human Npr1 receptor; Potency, µM (titrated, usually from 46.3 µM), actives largely listed as inhibitors; HEK293 hNpr1 GloSensor cGMP, ANP-stimulated luminescence; AID 1347048; 1.6% of 76,000 active; P16066; calls by dose curve; further: nearly all actives have a fitted effect of over 60% in size
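HEK293 cells stably expressing human Npr1 and cGMP GloSensor pGS-40F, loaded 2 h with 2% GloSensor reagent, given compound 30 min at room temperature. Luminescence read before and 20 min after 0.1 nM hNppA.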
Each line names hits and unclear results; the compound was inactive in the other large screens. The list is not random: actives were taken first. Their share in the collection is about 10%. Unless noted, the call rests on the fitted dose curve; in most records, active means well fitted curve in the direction sought with a large enough effect; inconclusive means small, poorly fitted or top-dose-only effect, or another doubt; inactive means no such curve, though single readings can be large; an effect the other way counts as inactive or inconclusive.

c1coc(-c2nnc([C@H]3CCN(Cc4cccs4)C3)o2)c1	Luciferase inh 71µM
C#CCNC(=O)c1nc(-c2cc(Cl)cc(Cl)c2)c2ccccn12	HEK cytotox 63µM
CCOC(=O)c1ccc(NC(=O)Cn2c(-c3ccc(F)cc3)nc(C)c(CCO)c2=O)cc1	NIH3T3 tox inconclusive, HEK cytotox inconclusive, hNpr1 antagonist inconclusive
O=C(NC1CCN(c2cc(-c3ccc(Cl)cc3)[nH]n2)C1)c1ccc(F)cc1F (stereo not drawn)	GPT2 inh inconclusive, NIH3T3 tox inconclusive, HEK cytotox 50µM, hNpr1 antagonist inconclusive
O=C(C[C@@H]1O[C@H](CNS(=O)(=O)c2ccc(Cl)cc2)[C@@H](O)[C@H]1O)NC1CC1	none
COc1ccc(Cn2c3c(c(=O)n2Cc2ccccc2)CCN(C(=O)C2CCOCC2)C3)cc1	NIH3T3 tox 25µM
COc1ccc(CN2CCC3(CC2)Cc2ccccc2CNC3=O)cc1	none (no result: Luciferase inh, hNpr1 antagonist)
Clc1ccccc1CNC[C@H]1Cn2cc(-c3ccccc3)nc2CO1	NIH3T3 tox inconclusive, Luciferase inh 56.2µM, HEK cytotox 100µM
OCC1CN(C2CCC2)CC12CCN(Cc1ccc(F)cc1)CC2 (stereo not drawn)	NIH3T3 tox inconclusive, HEK cytotox 45µM
CC(C)c1cccc(NC(=O)CN2C(=O)NC(c3ccccc3Cl)C3=C2COC3=O)c1 (stereo not drawn)	NIH3T3 tox inconclusive, Luciferase inh inconclusive, HEK cytotox 40µM
COc1ccccc1C(CC(=O)NCCc1ccccc1)c1c[nH]c2ccccc12 (stereo not drawn)	NIH3T3 tox 40µM, Luciferase inh inconclusive, HEK cytotox inconclusive
CCCN1CCN(C(=O)c2ccc(-c3ccc(N4CCCCC4)nc3)cc2)CC1	NIH3T3 tox inconclusive, Luciferase inh inconclusive, HEK cytotox inconclusive
O=C(CN1C(=O)NC(c2ccc(Cl)cc2)C2=C1COC2=O)Nc1ccc2c(c1)CCC2 (stereo not drawn)	NIH3T3 tox 25µM, HEK cytotox 22µM
O=C([C@@H]1C[C@H](Oc2ccccc2)CN1C(=O)c1ccn[nH]1)N1CCOCC1	none
Cc1ccc(CN2CCc3nc(C(=O)Nc4cccnc4)oc3CC2)cc1	NIH3T3 tox inconclusive, Luciferase inh inconclusive, HEK cytotox inconclusive, hNpr1 antagonist inconclusive
Cc1oc(C(O)c2ccccc2F)nc1C(=O)Nc1ccc(C(N)=O)cc1 (stereo not drawn)	NIH3T3 tox inconclusive, HEK cytotox inconclusive, hNpr1 antagonist inconclusive
COc1ccc(C(=O)N2CC[C@H]3CC(=O)N(CCc4cnc[nH]4)CC[C@H]3C2)cc1	none
Cc1noc(C)c1Cn1cc2c3c(cccc31)[C@H](CC(C)C)N[C@H](C(=O)NC1CCC1)C2	NIH3T3 tox inconclusive, HEK cytotox 40µM
O=C(Nc1ccccc1)N1Cc2[nH]cnc2C[C@H]1c1nc(-c2ccccc2)no1	NIH3T3 tox inconclusive, Luciferase inh 40µM
CC1(C)[C@H](Cc2cc(CN3CCCCC3)on2)C[C@@H]1N	NIH3T3 tox inconclusive, HEK cytotox inconclusive
COc1nc2c(cc1CNC(=O)C1CC(=O)N(C)C1)C(=O)N(C1CCCC1)C2 (stereo not drawn)	none
COc1ccccc1C(=O)N1CCC(N2C(=O)c3c(c(C)nn3-c3ccccc3)C2C2CC2)C1 (stereo not drawn)	NIH3T3 tox inconclusive, HEK cytotox 40µM (no result: GPT2 inh, Luciferase inh, hNpr1 antagonist)
COCC1CN(C(C)=O)CC12CCN(Cc1ccc3[nH]ccc3c1)CC2 (stereo not drawn)	none
CC(C)C[C@@H]1N[C@H](C(=O)N2CCOCC2)Cc2cn(Cc3ccccn3)c3cccc1c23	NIH3T3 tox inconclusive, HEK cytotox 100µM
Cn1cc(-c2cnc3[nH]cc(CC(=O)NCc4ccc5c(c4)OCO5)c3c2)cn1	NIH3T3 tox inconclusive, HEK cytotox inconclusive
CC(C)N1C[C@H](O)C[C@H]1c1nnc2n1CCN(C(=O)c1ccsc1)CC2	none
CSc1cccc(NC(=O)Cn2c(-c3cccc(Cl)c3)nc(C)c(CCO)c2=O)c1	NIH3T3 tox inconclusive, HEK cytotox inconclusive
COc1cccc(C(=O)N2CCC(c3n[nH]c(=O)n3-c3ccc(C)cc3)CC2)c1	NIH3T3 tox 35.5µM
Cc1cc(C)cc(C(=O)NOCCCCCC(=O)NO)c1	none (no result: NIH3T3 tox, Luciferase inh, HEK cytotox, hNpr1 antagonist)
COc1ccc(CC(=O)N2CCC3(CC2)CC(c2cccc(C(F)(F)F)c2)=NO3)cc1	NIH3T3 tox inconclusive, HEK cytotox 40µM (no result: GPT2 inh, Luciferase inh, hNpr1 antagonist)
CCN(CC)C(=O)[C@@H]1C[C@@H](O)CN1C1CCN(C(=O)c2cccc(OC)c2)CC1	none (no result: Luciferase inh, hNpr1 antagonist)
O=C(NCCc1ccccc1)C1CCc2nnc(C3CCN([S+](=O)([O-])c4ccccc4Cl)CC3)n21 (stereo not drawn)	none (no result: Luciferase inh, hNpr1 antagonist)
COC(=O)[C@@H](Cc1cccnc1)NC(=O)[C@@H]1CN(C(=O)c2cccc(F)c2)CCN1C(=O)c1cccs1	none
CCC1=C(C(=O)OC)C(c2ccc(C)cc2C)N2C(CC(=O)Nc3ccc(OC)cc3)=CSC2=N1 (stereo not drawn)	NIH3T3 tox inconclusive, HEK cytotox 45µM
CCCNC(=O)C1CCc2sc(C(=O)N(C)C)cc2C1 (stereo not drawn)	none
O=C(c1ccccc1F)N1CCC2(CC1)SCC(=O)N2c1ccc(Cl)cc1	NIH3T3 tox inconclusive, HEK cytotox inconclusive
CCC1=C(C(=O)OC)C(c2ccc(C)cc2C)N2C(CC(=O)N3CCCC3)=CSC2=N1 (stereo not drawn)	HEK cytotox inconclusive, hNpr1 antagonist inconclusive
Cc1ccc(Nc2ccnc(N3CCC(NC(=O)Nc4ccccc4)CC3)n2)cc1	NIH3T3 tox inconclusive, HEK cytotox inconclusive (no result: Luciferase inh, hNpr1 antagonist)
COc1ccccc1CNC(=O)CCc1nc(C2CCCN2C(=O)NC(C)C)no1 (stereo not drawn)	none
O=C1c2cc(N3CCOCC3)nc(-c3cccc(CO)c3)c2CN1Cc1ccccc1	HEK cytotox 79.4µM
Cc1cccc(NC(=O)c2cc(-c3ccc[nH]3)n[nH]2)c1	Luciferase inh 2µM
O=C(c1ccc(F)cc1)N1CCC(Oc2ccccc2)C1 (stereo not drawn)	none
Cc1ccc(C2Cn3nnc(C(=O)N4CCC(C(=O)Nc5cccc(Cl)c5)CC4)c3CO2)cc1 (stereo not drawn)	NIH3T3 tox inconclusive, Luciferase inh 28µM, HEK cytotox 40µM
CC(C)CCN1C(=O)CC[C@]2(C(=O)N3CCN(c4ccc(F)cc4)CC3)CCCC[C@@H]12	NIH3T3 tox inconclusive, HEK cytotox inconclusive
COc1ccccc1-c1ccc2c(C(=O)N3CCC(Cc4ccccc4)CC3)nn(C)c2n1	NIH3T3 tox inconclusive, HEK cytotox 79.4µM (no result: Luciferase inh, hNpr1 antagonist)
FC(F)(F)c1ccc2nc([C@H]3CCN(CC4CC4)C3)[nH]c2c1	NIH3T3 tox inconclusive, Luciferase inh 28µM, HEK cytotox inconclusive
CC1(C)[C@H](Cc2cc(CN3CCCCC3)on2)C[C@@H]1NCc1ccccn1	NIH3T3 tox 112µM, HEK cytotox inconclusive
O=C(NCc1ccco1)c1ccc2c(c1)n(Cc1ccc(F)cc1)c(=O)c1ccnn12	NIH3T3 tox 22µM, HEK cytotox inconclusive
